# Source: PubChem
# Tau fibril FP: tau fibrillization inhibition (FP) | P10636 | K18 P301L tau heparin fibrillization, Alexa594 FP, 6 h | Potency, µM (doses to about 57.7 µM), for the others: top-dose activity, negative = inhibition, hits mostly inhibitors | 280,000 tested, 0.39% active; note: potency is the fitted concentration of half-maximal effect; % is set by controls: 0 for no effect and ±100 for the full control effect; nearly all actives have a fitted effect of over 55% in size
# Target sequence (P10636 561-689 P618L limits assumed): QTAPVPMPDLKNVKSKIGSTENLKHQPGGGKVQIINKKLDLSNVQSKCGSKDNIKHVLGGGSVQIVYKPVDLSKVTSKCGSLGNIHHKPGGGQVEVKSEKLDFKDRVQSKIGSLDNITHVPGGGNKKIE
#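 K18 P301L tau (15 uM unlabeled/0.24 uM Alexa 594-labeled, final) + compound + heparin 20 uM final; 100 mM NaOAc pH 7; 6 hr 37 C; ThT 30 uM final added, 1 hr RT; FP ex 555/em 632 nm.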
# TRb-SRC2 inh: TRbeta-SRC2 interaction inhibition. P10828. TRbeta-SRC2 peptide binding, fluorescence polarization; receptor liganded with 1 µM T3. Potency, µM (highest dose often 106 µM), without a hit: at the highest dose activity change, negative = inhibition, hits mostly inhibitors. 280,000 tested, 0.065% active. AID 1469;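 note: potency is the fitted concentration of half-maximal effect; plate controls were bound peptide for no effect and peptide without receptor for full effect; nearly all actives have a fitted effect of over 50% in size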
#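 Read-out is fluorescence polarization (555 nm excitation, 632 nm emission) of a Texas Red SRC2 coactivator peptide; loss of signal reflects blocked binding to human TRb ligand-binding domain in the presence of 1 uM T3.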
# TexasRed fluor: Texas Red fluorescence interference in TRb-SRC2 counter-screen | TRb/SRC2 Texas Red total fluorescence interference | Potency, µM (titrated, usually from 106 µM), without a hit: at the top dose fluorescence change, negative = quenching | 280,000 tested, 0.29% active | AID 1479; active = well fitted curve in either direction with a large enough effect; inconclusive = small, poorly fitted or top-dose-only effect; note: potency is the fitted concentration of half-maximal effect; % is set by controls: 0 for no effect and ±100 for the full control effect
#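 Human TRβ ligand-binding domain (0.6 uM) and Texas Red SRC2 peptide (20 nM) in Tris buffer with 1 uM T3 and 5% DMSO were incubated with pinned compound for 5 hr at ambient temperature. Total fluorescence was computed as S + 2P (555/632 nm).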
# PNC inhibitor: inhibitors of perinucleolar compartment assembly | AID 2417 | PC3M PTB-GFP, PNC prevalence imaging, 16 h; stronger effect = lower value | activity change (PNC), negative = inhibition, % at 10 µM | 140,000 tested, 3.1% active;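 active = readout at or below -70, meaning at least 70% loss of cells showing the perinucleolar compartment, a nuclear body marking cancer cells; inconclusive = readout between -30 and a set limit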;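 note: plate controls were DMSO wells for no effect and camptothecin positive control wells for full effect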
#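 Compounds are pinned in duplicate onto adhered PC3M cells stably expressing GFP-tagged PTB and incubated 16 h at 37 C. Cells are then fixed, nuclei stained with Hoechst, and PNC-positive cells counted.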
# Tau fluor counter: counter-screen for tau fibril formation inhibitors. tau K18 P301L Alexa594 fluorescence, heparin fibrillization. Potency, µM (top dose mostly 57.7 µM), for inactives: top-dose activity change, negative = decrease. 280,000 tested, 0.93% active; note: potency is the fitted concentration of half-maximal effect; % is set by controls: 0 for no effect and ±100 for the full control effect; nearly all actives have a fitted effect of over 55% in size
#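 Human tau K18 P301L (15 uM unlabeled, 0.24 uM Alexa 594-labeled) in 100 mM sodium acetate pH 7 with 20 uM heparin, 6 hr at 37 C. ThT 30 uM added, 1 hr ambient; Alexa 594 FP and total fluorescence read at 555/632 nm.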
# Tau fibril ThT: blocks human tau fibril formation measured by thioflavin T. P10636. recombinant tau K18 P301L, heparin-induced fibrillization, ThT fluorescence. Potency, µM (doses to about 57.4 µM), inactives show at the highest dose activity, negative = inhibition, hits mostly inhibitors. 270,000 tested, 2.1% active. AID 1460; note: potency is the fitted concentration of half-maximal effect; % is set by controls: 0 for no effect and ±100 for the full control effect; nearly all actives have a fitted effect of over 55% in size
#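 ThT emission at 510 nm, taken 1 hr after adding 30 uM dye, quantifies aggregates formed when 20 uM heparin acts on human tau K18 P301L for 6 hr at 37 C.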
# Tau fibril TEM: Blocks tau fibril formation, electron microscopy; shares compounds with Tau fibril ThT; recombinant tau K18 P301L fibrillization, TEM grading; stronger effect = higher value; fibril grade (0 = clumped fibrils, 4 = only tiny pieces) (concentration not given with the values); 45 tested, 70% active; AID 1719;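 active = compounds whose electron micrographs showed tau fibrils broken into shorter filaments or fragments, graded high on fibril breakup; inconclusive = micrographs gave an unclear fibril picture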
# tau sediment: tau fibrillization inhibition by sedimentation. inhibition, % at 100 µM. 110 tested, 50% active. recombinant tau K18 P301L (four-repeat tau fragment), sedimentation SDS-PAGE densitometry. shares compounds with Tau fibril ThT; in the data active = inhibition above about 40%; inconclusive = no clear call, values can overlap the other calls; inactive = below about 18%
# An asterisk follows results filed as active; ? = inconclusive; . = no result shown. Shown are actives, neighbours in structure and some others; about 4.6% of the full set was active somewhere. Unless noted, calls come from the whole dose curve; as a rule, active = well fitted curve in the direction sought with a large enough effect; inconclusive = small, poorly fitted or top-dose-only effect, or another doubt; inactive = no such curve, though single readings can be large; an effect the other way counts as inactive or inconclusive.
SMILES,Tau fibril FP,TRb-SRC2 inh,TexasRed fluor,PNC inhibitor,Tau fluor counter,Tau fibril ThT,Tau fibril TEM,tau sediment
Cc1cc2c(NC(=O)Nc3ccccc3)cccc2nn1,?,?,21%,.,-25%,?,?,?
CCN(CC)c1ccc(C(=O)N2CCC(c3c[nH]c4ccccc34)(c3c[nH]c4ccccc34)CC2)cc1,6%,5%,-3%,.,?,4%,.,.
CCOC(=O)c1ccc(S(=O)(=O)Nc2nc3cc(S(=O)(=O)NC4=NCCCCC4)ccc3s2)cc1,16µM*,-2%,0%,.,?,11µM*,2*,68*
O=C(O)CSc1cc(NS(=O)(=O)c2cccc([N+](=O)[O-])c2)c2ccccc2c1O,4µM*,-13%,-5%,.,?,1.8µM*,4*,79*
Cc1[nH]c2ccc(C(=O)N3CCN(c4ccccc4F)CC3)cc2c1C,11%,0%,2%,.,-23%,-15%,.,.
CCc1ccc(NC(=O)C(Cc2ccccc2)NS(=O)(=O)c2ccc3c(c2)c(=O)n(C)c(=O)n3C)cc1 (stereo not given),-7%,1%,-4%,.,?,-1%,.,.
Cc1ccc(NC(=O)Cn2cc3c(n2)CCCCC3)cc1,-7%,13%,-3%,.,-5%,3%,.,.
CCc1ccc(S(=O)(=O)Nc2cc(SCC(=O)O)c(O)c3ccccc23)cc1,8.9µM*,-1%,-6%,.,?,3.2µM*,4*,77*
Cc1ccc(SCc2nc(N)nc(Nc3ccccc3C)n2)cc1C,1%,13%,1%,-1,?,-9%,.,.
Nc1nc2cc(S(=O)(=O)NC3=NCCCCC3)ccc2s1,?,-1%,-12%,.,-25%,5µM*,2*,69*
